Data reported in PubChem BioAssay (NCATS).
Inconclusive results are not listed. Activity calls are given as the source filed them. Unless noted, the call rests on the fitted dose curve.

biological target: Cytochrome P450 3A4 (Homo sapiens) (UniProt P08684); assay: qHTS Assay for Activators of Cytochrome P450 3A4 (AID 885; active means well fitted curve in the direction sought with a large enough effect; an effect the other way counts as inactive or inconclusive; further: nearly all actives have a fitted effect of over 65% in size); details: recombinant CYP3A4, Luciferin-PPXE luminescence, 60 min; series mostly up to 57.1 µM
Sequence (P08684 whole entry, looked up): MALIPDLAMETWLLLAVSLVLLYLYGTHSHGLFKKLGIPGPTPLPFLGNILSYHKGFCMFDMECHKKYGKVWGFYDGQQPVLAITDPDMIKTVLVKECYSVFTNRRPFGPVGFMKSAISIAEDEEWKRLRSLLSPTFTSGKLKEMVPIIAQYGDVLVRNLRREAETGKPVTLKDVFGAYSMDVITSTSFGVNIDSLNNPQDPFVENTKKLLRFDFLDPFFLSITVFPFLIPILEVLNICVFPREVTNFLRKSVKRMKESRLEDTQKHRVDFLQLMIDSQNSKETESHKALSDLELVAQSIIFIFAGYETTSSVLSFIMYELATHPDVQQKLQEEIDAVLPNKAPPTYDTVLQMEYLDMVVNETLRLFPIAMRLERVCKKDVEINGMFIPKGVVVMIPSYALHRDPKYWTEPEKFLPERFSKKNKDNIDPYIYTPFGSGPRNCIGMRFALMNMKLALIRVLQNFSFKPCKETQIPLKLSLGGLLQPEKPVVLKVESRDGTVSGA
Summary of the method: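 Steps: enzyme/substrate mix dispensed; compound added, 10 min RT; NADPH regeneration solution added, 60 min RT; luciferin detection buffer stops reaction; 20 min later luminescence measured.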

Row | Structure (SMILES) | Potency
1 | FC(F)(F)c1ccccc1-c1nccc(NCc2cccs2)n1 | inactive
2 | COCCn1c(=O)c(-c2cccc(C#N)c2)nc2cnc(Oc3ccccc3)nc21 | inactive
3 | CS(=O)(=O)Nc1cccc(-c2ccc3ncnc(Nc4ccccc4)c3c2)c1 | inactive
4 | FC(F)(F)c1ccccc1-c1nc(NCc2cccs2)c2ccccc2n1 | inactive
5 | c1ccc(CNc2ncnc3ccc(-c4cccnc4)cc23)cc1 | inactive
6 | COCCn1c(=O)cnc2cnc(Nc3cccc(OC)c3)nc21 | inactive
7 | CN1CCN(c2ncc3nc(-c4cc(F)cc(F)c4)c(=O)n(CCc4ccccc4)c3n2)CC1 | inactive
8 | O=c1c(-c2ccc(Cl)cc2)nc2cnc(N3CCNCC3)nc2n1Cc1cccs1 | inactive
9 | O=c1c(-c2ccc(F)cc2)nc2cnc(N3CCNCC3)nc2n1C1CC1 | inactive
10 | COCCNc1ncnc2ccc(-c3cccc(OC)c3)cc12 | inactive
11 | Cc1nc2cncnc2n(C2CC2)c1=O | inactive
12 | COc1ccc2[nH]cc(CCNc3ncnc4ccc(-c5cccnc5)cc34)c2c1 | inactive
13 | COc1ncc2nc(-c3ccc(F)cc3)c(=O)n(C)c2n1 | inactive
14 | CN1CCN(c2ncc3nc(-c4cc(F)cc(F)c4)c(=O)n(Cc4cccs4)c3n2)CC1 | inactive
15 | CCNc1ncc2nc(-c3ccccc3)c(=O)n(Cc3cccs3)c2n1 | inactive
16 | CNc1nc(-c2ccccc2CN(C)C)nc2ccccc12 | inactive
17 | COCCNc1ncnc2ccc(-c3cccnc3)cc12 | inactive
18 | COc1cccc(Cn2c(=O)c(-c3cccc(C#N)c3)nc3cnc(N4CCN(C)CC4)nc32)c1 | inactive
19 | COc1cccc(Cn2c(=O)c(-c3cc(F)cc(F)c3)nc3cnc(N4CCN(C)CC4)nc32)c1 | inactive
20 | COc1cccc(Nc2ncc3nc(C)c(=O)n(Cc4cccs4)c3n2)c1 | inactive
21 | CN(C)c1ncnc2ccc(-c3ccoc3)cc12 | inactive
22 | CCNc1ncc2nc(-c3cn(C)c4ccccc34)c(=O)n(Cc3cccc(OC)c3)c2n1 | inactive
23 | COc1ncc2nc(-c3cccs3)c(=O)n(CCc3ccccc3)c2n1 | inactive

biological target: Cytochrome P450 2C19 (Homo sapiens) (UniProt P33261); assay: qHTS Assay for Inhibitors and Substrates of Cytochrome P450 2C19 (AID 899; active means well fitted curve in the direction sought with a large enough effect; an effect the other way counts as inactive or inconclusive; further: nearly all actives have a fitted effect of over 60% in size; further: potency means the concentration at half of the fitted maximal effect); details: recombinant CYP2C19, luciferin-H EGE luminescence; series mostly up to 57.1 µM
Sequence (P33261 whole entry, looked up): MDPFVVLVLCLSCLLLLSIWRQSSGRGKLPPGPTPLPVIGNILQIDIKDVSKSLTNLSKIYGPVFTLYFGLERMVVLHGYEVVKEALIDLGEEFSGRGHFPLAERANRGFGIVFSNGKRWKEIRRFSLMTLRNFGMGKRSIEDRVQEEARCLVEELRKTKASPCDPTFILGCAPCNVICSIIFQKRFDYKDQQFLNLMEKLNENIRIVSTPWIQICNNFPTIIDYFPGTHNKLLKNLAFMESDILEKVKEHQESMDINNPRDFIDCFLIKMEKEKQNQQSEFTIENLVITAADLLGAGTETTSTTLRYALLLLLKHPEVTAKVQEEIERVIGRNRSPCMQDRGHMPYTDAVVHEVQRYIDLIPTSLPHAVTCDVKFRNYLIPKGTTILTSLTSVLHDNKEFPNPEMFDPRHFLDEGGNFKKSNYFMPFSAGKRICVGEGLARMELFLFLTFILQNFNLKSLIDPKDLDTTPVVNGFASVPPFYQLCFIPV
Summary of the method: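 5nM enzyme + 10uM Luciferin-H EGE (=KM), 50mM KPO4; cpd pin-transferred, 10 min 37C; NADPH regen, 60 min 37C; stopped w/ luciferin detection reagent, 20 min; luminescence. Normalized to 57uM ketoconazole (AC100).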

Row | Structure (SMILES) | Potency
24 | FC(F)(F)c1ccccc1-c1nccc(NCc2cccs2)n1 | 2 µM (active)
25 | FC(F)(F)c1ccccc1-c1nc(NCc2cccs2)c2ccccc2n1 | 7.94 µM (active)
26 | COc1ccc(-c2nc3cnc(N4CCN(C)CC4)nc3n(Cc3cccs3)c2=O)cc1 | inactive
27 | Cc1nc2cncnc2n(C2CC2)c1=O | 3.98 µM (active)

system: not listed separately; assay: qHTS Assay for Identification of Small Molecule Agonists for Hypoxia Response Element Signaling Pathway (AID 914; active means well fitted activation curve with a large enough effect in the signal ratio, with a control signal flat, not every such curve was filed as active; the % refers to the signal ratio; further: potency means the concentration at half of the fitted maximal effect); details: ME-180 (cervical carcinoma) HRE-bla reporter, beta-lactamase ratio, CoCl2, 17 h; activation: stronger effect = higher value
Summary of the method: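 qHTS titration; ME-180 HRE-bla cells; EC50 CoCl2 co-treatment, 17 h at 37 degrees Celsius; CCF4 dye, ex 405nm, em 460nm and 530nm; %Activity from ratio; AC50.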

Row | Structure (SMILES) | Potency
28 | CN1CCN(c2ncc3nc(-c4cc(F)cc(F)c4)c(=O)n(CCc4ccccc4)c3n2)CC1 | 3.16 µM (active)
29 | O=c1c(-c2ccc(F)cc2)nc2cnc(N3CCNCC3)nc2n1C1CC1 | 2.51 µM (active)
30 | CN(C)c1ncc2nc(-c3ccc(F)cc3)c(=O)n(Cc3ccc(F)cc3)c2n1 | 3.16 µM (active)
31 | Cn1c(=O)c(-c2ccc(Cl)cc2)nc2cnc(N3CCOCC3)nc21 | 2.51 µM (active)
32 | CN(C)c1ncc2nc(-c3ccccc3)c(=O)n(Cc3ccc(F)cc3)c2n1 | 0.501 µM (active)
33 | COc1ncc2nc(-c3ccc(F)cc3)c(=O)n(C)c2n1 | 3.16 µM (active)
34 | CN1CCN(c2ncc3nc(-c4cc(F)cc(F)c4)c(=O)n(Cc4cccs4)c3n2)CC1 | 3.16 µM (active)
35 | CCNc1ncc2nc(-c3ccccc3)c(=O)n(Cc3cccs3)c2n1 | 3.16 µM (active)
36 | CN1CCN(c2ncc3nc(-c4ccc(F)cc4)c(=O)n(Cc4cccs4)c3n2)CC1 | 3.16 µM (active)
37 | COc1cccc(Cn2c(=O)c(-c3cccc(C#N)c3)nc3cnc(N4CCN(C)CC4)nc32)c1 | 3.16 µM (active)
38 | COc1cccc(Cn2c(=O)c(-c3cc(F)cc(F)c3)nc3cnc(N(C)C)nc32)c1 | 0.398 µM (active)
39 | CCNc1ncc2nc(-c3cn(C)c4ccccc34)c(=O)n(Cc3cccc(OC)c3)c2n1 | 1.58 µM (active)
40 | COc1ncc2nc(-c3cccs3)c(=O)n(CCc3ccccc3)c2n1 | 3.16 µM (active)

system: not listed separately; assay: qHTS Assay for Lipid Storage Modulators (AID 1519); details: Drosophila S3 cells, BODIPY lipid droplet/cell ratio, laser cytometry; at 57.5 µM (top of the series); cells loaded with oleic acid; further: on the % scale 0 is the no-effect control and ±100 the full control effect
Summary of the method: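 Cells seeded at 5,000 per well were treated with compounds over a concentration series and loaded with oleic acid (400 uM, as added). Lipid droplet fluorescence (488 nm excitation, 500-530 nm channel) was read by laser-scanning cytometry and normalized to 20 uM Triacsin C.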

Row | Structure (SMILES) | activity change, negative = inhibition
41 | FC(F)(F)c1ccccc1-c1nccc(NCc2cccs2)n1 | 5.22% (inactive)
42 | CN1CCN(c2ncc3ncc(=O)n(C[C@H]4CCCO4)c3n2)CC1 | 6.86% (inactive)
43 | COCCn1c(=O)c(-c2cccc(C#N)c2)nc2cnc(Oc3ccccc3)nc21 | -5.58% (inactive)
44 | CS(=O)(=O)Nc1cccc(-c2ccc3ncnc(Nc4ccccc4)c3c2)c1 | 5.6% (inactive)
45 | FC(F)(F)c1ccccc1-c1nc(NCc2cccs2)c2ccccc2n1 | 2.3% (inactive)
46 | c1ccc(CNc2ncnc3ccc(-c4cccnc4)cc23)cc1 | -2.12% (inactive)
47 | COc1ccc(-c2nc3cnc(N4CCN(C)CC4)nc3n(Cc3cccs3)c2=O)cc1 | 1.59% (inactive)
48 | COCCn1c(=O)cnc2cnc(Nc3cccc(OC)c3)nc21 | -15.5% (inactive)
49 | COCCn1c(=O)cnc2cnc(Nc3ccccc3)nc21 | -9% (inactive)
50 | CN1CCN(c2ncc3nc(-c4cc(F)cc(F)c4)c(=O)n(CCc4ccccc4)c3n2)CC1 | -3.87% (inactive)
51 | O=c1c(-c2ccc(Cl)cc2)nc2cnc(N3CCNCC3)nc2n1Cc1cccs1 | 0.33% (inactive)
52 | O=c1c(-c2ccc(F)cc2)nc2cnc(N3CCNCC3)nc2n1C1CC1 | 2.85% (inactive)
53 | COc1ccc(-n2c(=O)c(-c3ccc(Cl)cc3)nc3cnc(N4CCNCC4)nc32)cc1 | 5.55% (inactive)
54 | COCCNc1ncnc2ccc(-c3cccc(OC)c3)cc12 | -4.77% (inactive)
55 | O=c1c(-c2ccc(Cl)cc2)nc2cnc(N3CCOCC3)nc2n1-c1ccccc1 | -3% (inactive)
56 | CN(C)c1ncc2nc(-c3ccc(F)cc3)c(=O)n(Cc3ccc(F)cc3)c2n1 | 5.32% (inactive)
57 | COc1ccc(-c2nc3cnc(Oc4ccccc4)nc3n(CCC#N)c2=O)cc1 | 1.13% (inactive)
58 | COc1cccc(Nc2ncc3nc(CCc4ccccc4)c(=O)n(C)c3n2)c1 | -10% (inactive)
59 | Cc1nc2cncnc2n(C2CC2)c1=O | 9.2% (inactive)

Row | Structure (SMILES) | activity change, negative = inhibition
60 | COc1ccc2[nH]cc(CCNc3ncnc4ccc(-c5cccnc5)cc34)c2c1 | -3.03% (inactive)
61 | Cn1c(=O)c(-c2ccc(Cl)cc2)nc2cnc(N3CCOCC3)nc21 | 6.96% (inactive)
62 | CN(C)c1ncc2nc(-c3ccccc3)c(=O)n(Cc3ccc(F)cc3)c2n1 | 0.549% (inactive)
63 | COc1ncc2nc(-c3ccc(F)cc3)c(=O)n(C)c2n1 | 7.5% (inactive)
64 | CN1CCN(c2ncc3nc(-c4cc(F)cc(F)c4)c(=O)n(Cc4cccs4)c3n2)CC1 | -9.14% (inactive)
65 | CCNc1ncc2nc(-c3ccccc3)c(=O)n(Cc3cccs3)c2n1 | 1.76% (inactive)
66 | CN1CCN(c2ncc3nc(-c4ccc(Cl)cc4)c(=O)n(-c4ccccc4)c3n2)CC1 | 4.1% (inactive)
67 | CN1CCN(c2ncc3nc(-c4ccc(F)cc4)c(=O)n(Cc4cccs4)c3n2)CC1 | -3.43% (inactive)
68 | CNc1nc(-c2ccccc2CN(C)C)nc2ccccc12 | 1.92% (inactive)
69 | COCCNc1ncnc2ccc(-c3cccnc3)cc12 | 5.11% (inactive)
70 | COc1cccc(Cn2c(=O)c(-c3cccc(C#N)c3)nc3cnc(N4CCN(C)CC4)nc32)c1 | 2.54% (inactive)
71 | COc1cccc(Cn2c(=O)c(-c3cc(F)cc(F)c3)nc3cnc(N(C)C)nc32)c1 | -0.73% (inactive)
72 | COc1cccc(Cn2c(=O)c(-c3cc(F)cc(F)c3)nc3cnc(N4CCN(C)CC4)nc32)c1 | 1.17% (inactive)
73 | COc1cccc(Nc2ncc3nc(C)c(=O)n(Cc4cccs4)c3n2)c1 | -16.2% (inactive)
74 | CN1CCN(c2cc(-c3ccoc3)ncn2)CC1 | 6.62% (inactive)
75 | CN(C)c1ncnc2ccc(-c3ccoc3)cc12 | 1.41% (inactive)
76 | CCNc1ncc2nc(-c3cn(C)c4ccccc34)c(=O)n(Cc3cccc(OC)c3)c2n1 | 2.75% (inactive)
77 | COc1ccc(-c2nc3cnc(Oc4cccc(Cl)c4)nc3n(C3CC3)c2=O)cc1 | -3.67% (inactive)
78 | COc1ncc2nc(-c3cccs3)c(=O)n(CCc3ccccc3)c2n1 | 2.39% (inactive)
